# Screening results (PubChem)
# Hits are enriched below; roughly 4.8% of the tested compounds scored in any of these assays.
# HepG2 tox: qHTS for Inhibitors of TGF-b: Cytotox Counterscreen. Potency, µM (doses to about 46.1 µM), actives largely listed as cytotoxic. HepG2 CAGA-GFP viability, ATP luminescence, 18 h. actives 0.76% (n = 410,000)
#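 CellTiter-Glo luminescence gave cytotoxicity after 18 hours at 37 degrees C. The cells were HepG2 CAGA-GFP in 1% FBS DMEM, stimulated with 500 pg/mL TGF-beta after compound addition. %Activity was normalised to no-cell wells (complete cell-killing) and DMSO (no toxicity), and curves were fitted and classified.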
# TGFb inhibitor: qHTS for Inhibitors of TGF-b. AID 588855, 2011. actives 1.2% (n = 410,000). Potency, µM (titrated, usually from 46.1 µM), usual class: inhibitors. HepG2 CAGA-GFP TGF-b/SMAD3 reporter, GFP fluorescence, 18 h; TGF-beta stimulated, 500 pg/mL final; further: nearly all actives have a fitted effect of over 65% in size
#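 First, reporter cells (HEPG2 CAGA-GFP) rested 2 h at 37 degrees C. Next, compounds were pinned in and TGF-beta added to 500 pg/mL final. After 18 h, GFP was imaged per cell and summed per well.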
# D3 ag: qHTS of D3 Dopamine Receptor Agonist: qHTS. D(3) dopamine receptor (Homo sapiens), P35462. D3R DiscoveRx beta-arrestin cells, luminescence, 90 min. max activation, %. actives 0.58% (n = 410,000). AID 652048, 2013; in the data active means max activation above about 30%
# Target sequence (P35462 whole entry, looked up): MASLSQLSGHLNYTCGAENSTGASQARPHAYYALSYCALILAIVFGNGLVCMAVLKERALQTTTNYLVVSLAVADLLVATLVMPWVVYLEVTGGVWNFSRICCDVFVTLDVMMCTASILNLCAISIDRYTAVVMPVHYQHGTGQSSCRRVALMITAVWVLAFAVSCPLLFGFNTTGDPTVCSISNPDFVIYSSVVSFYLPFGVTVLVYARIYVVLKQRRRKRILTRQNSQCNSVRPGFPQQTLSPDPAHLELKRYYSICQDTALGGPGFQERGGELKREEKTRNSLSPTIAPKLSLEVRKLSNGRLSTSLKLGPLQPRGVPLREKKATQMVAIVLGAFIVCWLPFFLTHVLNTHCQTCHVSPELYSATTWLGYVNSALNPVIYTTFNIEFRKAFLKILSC
#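 Agonist-mode cell screen: cells plated at 1500/well and incubated overnight at 37 °C, then exposed to library compounds for 90 min at 37 °C. Detection reagent was added for 30–60 min at room temperature, and luminescence was read.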
# D3 antag: qHTS of D3 Dopamine Receptor Antagonist: qHTS; D3R cells, DiscoveRx beta-arrestin luminescence, antagonist mode; stronger effect = lower value; actives 2.5% (n = 360,000); max response, negative = inhibition, %; D(3) dopamine receptor (Homo sapiens), P35462; in the data active means max response below about -50%; inconclusive means no clear call, values can overlap the other calls
#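 Cells expressing the human receptor were seeded at 1500 cells/well, incubated overnight at 37 degrees C in 5% CO2, then exposed to library compounds with dopamine controls for 90 minutes at 37 degrees C before luminescent detection.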
# S2 tox: Viability Counterscreen for Primary qHTS for Inhibitors of ATXN expression | S2 cells (HEK-293 line with an ATXN2-luciferase reporter) viability, CellTiter-Fluor protease fluorescence, 24 h | Potency, µM (titrated, usually from 56.7 µM), hits mostly cytotoxic | AID 651635, 2014 | actives 0.49% (n = 400,000); further: nearly all actives have a fitted effect of over 40% in size
# ATXN2 expr inh: Primary qHTS for Inhibitors of ATXN expression | HEK-293 ATXN2-luciferase reporter, luminescence, 24 h | Potency, µM (doses to about 57 µM), most hits filed as inhibitors | actives 0.72% (n = 360,000); further: nearly all actives have a fitted effect of over 55% in size
#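 qHTS (up to 57 uM final) was run with 24 h compound exposure of reporter cells at 37 °C. Each well was multiplexed: SteadyGlo luminescence measured ATXN2-luciferase expression after a fluorogenic Gly-Phe-AFC viability readout (25 uM final).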
# Numbers stand for hits; i = inactive; ? = inconclusive; nt = no result shown. Unless noted, the call rests on the fitted dose curve; in most records, active means well fitted curve in the direction sought with a large enough effect; inconclusive means small, poorly fitted or top-dose-only effect, or another doubt; inactive means no such curve, though single readings can be large; an effect the other way counts as inactive or inconclusive.
SMILES,HepG2 tox,TGFb inhibitor,D3 ag,D3 antag,S2 tox,ATXN2 expr inh
COC(=O)N/N=C/c1ccccc1,i,i,42.0,i,i,i
COc1cccc(-c2cc3c(c(OC)c2)OCCN(Cc2cccn2-c2ccccn2)C3)c1,nt,nt,nt,nt,i,nt
Cc1ccc(C(=O)Nc2ccc(CC(=O)O)cc2)o1,i,i,i,i,i,i
CC(=O)NCc1ccc(C(=O)CCl)s1,11.2µM,?,i,i,nt,?
Cc1cc(C)c(NC(=O)Nc2ccccc2)c(Cl)c1,i,i,i,i,i,i
N#C/C(=C\c1cc([N+](=O)[O-])c(N2CCOCC2)cc1N1CCOCC1)c1nc2ccccc2[nH]1,i,i,i,-79,?,i
COc1ccccc1-c1ccc(C(=O)NCCN2CCOCC2)c(N2CCN(c3ccccc3F)CC2)n1,nt,nt,nt,nt,i,nt
CCN(C(=O)CSc1nc2ccccc2nc1Cc1ccc(F)cc1)c1cccc(C)c1,i,i,i,nt,?,i
Cc1cccc(OCc2nc(CC(=O)Nc3ccc(Cl)cc3)cs2)c1,i,i,i,nt,i,i
COc1cccc(N=Cc2ccc(O)cc2O)c1,i,i,34,i,i,i
COc1cc(CNC(C)c2ccccc2)cc(Br)c1OCc1ccc(F)cc1 (configuration not stated),22.4µM,?,i,i,nt,?
Cc1ccc(CN2CCc3nnc(C(NS(C)(=O)=O)C(C)C)n3CC2)cc1C (configuration not stated),nt,nt,nt,nt,i,nt
Cc1nnc(SCC(=O)NNC(=O)c2ccccc2)n1-c1ccccc1,i,i,i,i,i,i
O=C(NCCCN1CCN(c2ccccc2F)CC1)c1nnc(Cc2ccc(Cl)cc2Cl)o1,i,11µM,i,nt,nt,nt
CN[C@H]1CCc2cc(OC)c(OC)c(OC)c2-c2ccc(N(C)CC(OC)OC)c(=O)cc21,i,?,i,i,14µM,nt
O=C(C=Cc1ccccc1)CC(c1ccccc1)N1CCOCC1 (configuration not stated),13µM,?,i,-72,nt,?
COc1ccccc1-c1noc(-c2ccc(NCc3cccnc3)c([N+](=O)[O-])c2)n1,i,i,i,nt,i,i
COc1cccc(CNC(=O)CCCn2ncn3c(cc4occc43)c2=O)c1OC,i,i,i,nt,i,i
CCc1ccc(CNC(=O)c2ccc3c(c2)nc2n3CCOC2)cc1,i,i,i,nt,nt,nt
CC(O)(c1ccc(F)c(F)c1)c1nc(/C=C/c2ccc(C(F)(F)F)cc2)cs1 (configuration not stated),i,?,i,?,?,?
Cc1ccc(Cl)cc1NS(=O)(=O)c1ccccc1,i,i,i,i,i,i
CC1CCN(CCCCOc2ccc(F)cc2)CC1,i,i,i,-59,i,i
Cc1ccc(-c2nnc(Nc3ccc(CC(N)=O)cc3)c3ccccc23)cc1S(N)(=O)=O,i,?,i,i,i,i
COc1ccc2c(c1)CCc1c(C(=O)Nc3ccc(F)c(Cl)c3)noc1-2,i,i,i,nt,i,i
CCN(CC)C(=O)CC(c1ccc(N(C)C)cc1)c1c(OC)cc(OC)c2ccc(=O)oc12 (configuration not stated),i,i,i,i,?,i
SMILES,HepG2 tox,TGFb inhibitor,D3 ag,D3 antag,S2 tox,ATXN2 expr inh
O=C(Nc1ccc2c(c1)OCCO2)C(CCc1ccccc1)N1CCN(C/C=C/c2ccccc2)CC1 (configuration not stated),i,?,i,-109,?,?
Cc1ccc(C(=O)c2sc3c(c2N)c(=O)[nH]c(=O)n3CCc2ccccc2)cc1,i,i,i,i,i,i
COc1ccccc1Cn1c(C2CC(=O)N(c3ccccc3OC)C2)nc2ccccc21 (configuration not stated),i,13µM,i,nt,?,i
Cc1ccc(S(=O)(=O)N2CCC(C(=O)NCCc3ccccc3)CC2)cc1,i,i,i,i,i,i
Cc1cccc(Cc2c(C)nc3c(C(=O)NCc4ccco4)cnn3c2C)c1,i,17.8µM,i,?,i,i
CC(C)C[C@H](NC(=O)c1[nH]cnc1C(=O)Nc1ccccc1F)C(=O)OC(C)(C)C,11µM,?,i,i,?,?
CCc1ccc(NC(=O)c2ccc(F)c(S(=O)(=O)NCCc3ccc(OC)c(OC)c3)c2)cc1,i,?,i,nt,nt,nt
CC1(C)S[C@@H]2[C@H](NC(=O)[C@H](N)c3ccccc3)C(=O)N2[C@H]1C(=O)OCOC(=O)[C@@H]1N2C(=O)C[C@H]2S(=O)(=O)C1(C)C,nt,nt,i,nt,i,nt
CCc1c(C)[nH]c2c1C(=O)C(CN1CCOCC1)CC2 (configuration not stated),i,i,i,-101.5,i,i
O=C1CC[C@@H]2CC3(C[C@@H]4CCN1[C@H]24)Nc1cc(Cl)ccc1NC3=NC1CCCCC1 (some centres not stated),i,?,i,-63,i,i
CC(C)(C)n1ncc2c(=O)n(Cc3cccc(OC(F)F)c3)cnc21,i,i,nt,nt,nt,nt
CC1(C)[C@H]2CC[C@]1(C)[C@H](O)C2,nt,nt,i,nt,nt,nt
COC(=O)c1ccccc1COc1cccn2c(N(C)Cc3cccs3)c(C)nc12,i,?,i,i,i,17.8µM
Cc1ccc(OCCNCc2ccccc2)c(C)c1,i,i,i,-70,i,i
COc1ccc(CN2CCC(C(=O)c3ccc(Cl)cc3)CC2)cc1,i,i,i,-88,?,nt
O=C1Nc2ccccc2/C1=C\C(=O)c1ccccc1,i,?,i,i,?,?
CSCCC(NC(=O)c1ccc(Cl)cc1Cl)C(=O)N(C)Cc1nc2ccccc2c(=O)[nH]1 (configuration not stated),i,i,i,-51,i,i
CN(C)c1ccc(NC(=O)Cn2cc(S(=O)(=O)Cc3ccccc3Cl)c3ccccc32)cc1,i,nt,i,nt,nt,nt
CN1CCc2nc(SCC(=O)Nc3ccc(OC(F)(F)F)cc3)c(C#N)c(-c3cccs3)c2C1,i,i,i,?,i,i
CCN(CC)CCC(c1ccc(OC)cc1)c1c(OC)cc(OC)c2c(C)cc(=O)oc12 (configuration not stated),18µM,?,nt,nt,nt,nt
